In PubChem BioAssay AID2284349 (EPA ToxCast):
Results filed as inconclusive are left out. Active and inactive are the calls of the source. How the source made its calls: active means hit-call score of the fitted dose curve at least 0.9, where 1 is the maximum; inconclusive means response in the unintended direction; inactive means score below 0.9.

Target: frog Peroxisome Proliferator-activated Receptor-gamma (PPARg), pparg (gene 397769) (UniProt P37234)
Assay: ATG_frPPARg_EcoTox2: Attagene TRANS-FACTORIAL EcoTox-2 HepG2 Assay for frog Peroxisome Proliferator-activated Receptor-gamma (PPARg)
Procedure: ATG_EcoTox2 is a cell-based, multiplexed assay created by modifying the existing Attagene TRANS-FACTORIAL system to include a panel of nuclear receptors from some or all the following species: human (Homo sapiens), african clawed frog (Xenopus laevis), rainbow trout (Oncorhynchus mykiss), japanese medaka (Oryzias latipes), and zebrafish (Danio rerio). The ECOTOX2-FACTORIAL format uses HepG2, a human liver cell line, with measurements taken at 24 hours after chemical dosing in a 24-well plate. ATG_frPPARg_EcoTox2 is one of 29 assay components calculated in the ATG_EcoTox2 assay. It is designed to make measurements of mRNA induction, a form of inducible reporter, as detected with fluorescence intensity signals by Reverse transcription polymerase chain reaction (RT-PCR) and Capillary electrophoresis technology.The assay endpoint ATG_frPPARg_EcoTox2 was analyzed in the positive analysis fitting direction relative to DMSO as the negative control and baseline of activity. Using a type of inducible reporter, measures of mRNA for gain-of-signal activity can be used to understand the reporter gene at the transcription factor-level as they relate to the gene PPARg. Furthermore, this assay endpoint can be referred to as a primary readout, because this assay has produced multiple assay endpoints where this one serves a reporter gene function. […]

Sequence of frog Peroxisome Proliferator-activated Receptor-gamma (PPARg), pparg (gene 397769) (P37234 whole entry, looked up): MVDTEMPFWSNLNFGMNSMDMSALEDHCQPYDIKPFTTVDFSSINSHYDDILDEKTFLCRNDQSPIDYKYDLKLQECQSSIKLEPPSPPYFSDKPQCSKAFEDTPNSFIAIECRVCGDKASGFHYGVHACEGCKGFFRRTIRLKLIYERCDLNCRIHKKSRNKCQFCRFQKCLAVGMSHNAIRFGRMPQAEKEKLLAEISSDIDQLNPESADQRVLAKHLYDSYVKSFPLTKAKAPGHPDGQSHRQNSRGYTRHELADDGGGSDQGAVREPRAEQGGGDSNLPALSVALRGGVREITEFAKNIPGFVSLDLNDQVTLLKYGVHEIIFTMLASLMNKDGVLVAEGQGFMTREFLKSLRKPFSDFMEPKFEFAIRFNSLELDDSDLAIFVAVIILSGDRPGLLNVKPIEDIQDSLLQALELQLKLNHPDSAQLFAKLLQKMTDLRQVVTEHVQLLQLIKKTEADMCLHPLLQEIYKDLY

Structure (SMILES) | outcome
CCCCOCN(C(=O)CCl)c1c(CC)cccc1CC | inactive
O=S(=O)(O)C(F)(F)C(F)(F)C(F)(F)C(F)(F)C(F)(F)C(F)(F)F | inactive
